From PubChem BioAssay
Unmarked numbers belong to inactive results. Where a call stands in place of a potency, no number is given. For part of these data: Potency and affinity values are given separately. The source made the active and inactive calls. Unless noted, how the calls were made is not given here.

What was measured:
[1] = antimalarial activity against Dd2 strain (AID 2302;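 active means growth inhibition above 50% at the single 2 µM test dose, taken to imply half-maximal potency below 2 µM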); details: P. falciparum Dd2 in RBCs, LDH growth readout, 72 h; at 2 µM; hits give high values
[2] = HepG2 cytotoxicity, primary screen, cytotoxicity control for P. falciparum antimalarial project, cell-based, ATP luminescence (AID 2303;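 active means inhibition above 50%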); details: HepG2 viability, 24-48 h, at 10 µM, hits give high values
[3] = molecular target: L-lactate dehydrogenase (Plasmodium falciparum (isolate CDC / Honduras)) (UniProt Q27743); test: PfLDH activity inhibition – cell lysate, 3D7 strain, counter-screen for P. falciparum growth inhibition project (AID 2304); details: P. falciparum 3D7 crude extract, LDH APAD/NBT absorbance; at 2 µM; hits give high values
Sequence of L-lactate dehydrogenase (Plasmodium falciparum (isolate CDC / Honduras)) (Q27743 whole entry, looked up): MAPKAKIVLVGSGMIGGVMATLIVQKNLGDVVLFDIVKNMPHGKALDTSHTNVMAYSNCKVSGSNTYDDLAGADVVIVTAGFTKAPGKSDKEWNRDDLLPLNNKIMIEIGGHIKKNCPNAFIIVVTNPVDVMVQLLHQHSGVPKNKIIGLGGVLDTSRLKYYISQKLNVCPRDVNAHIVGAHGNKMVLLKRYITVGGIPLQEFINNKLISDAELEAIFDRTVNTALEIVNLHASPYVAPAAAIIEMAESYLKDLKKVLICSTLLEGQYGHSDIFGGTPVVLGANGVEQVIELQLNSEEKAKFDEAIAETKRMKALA

[4] = inhibition of 3D7 malaria parasite growth – strain 3D7 (AID 2306); details: P. falciparum 3D7 erythrocytic growth, LDH absorbance, 72 h; at 2 µM; hits give high values
[5] = molecular target: Calcium-dependent protein kinase 1 (Plasmodium falciparum (isolate 3D7)) (UniProt P62344); test: PfCDPK1 kinase inhibitors, biochemical, TCAMS library (AID 1159585; cut-off not given, nearly all actives have IC50 up to about 0.98 µM;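 further: inhibitors leave more ATP so luminescence rises with inhibition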); details: recombinant PfCDPK1, Kinase-Glo ATP depletion luminescence
Sequence of Calcium-dependent protein kinase 1 (Plasmodium falciparum (isolate 3D7)) (P62344 whole entry, looked up): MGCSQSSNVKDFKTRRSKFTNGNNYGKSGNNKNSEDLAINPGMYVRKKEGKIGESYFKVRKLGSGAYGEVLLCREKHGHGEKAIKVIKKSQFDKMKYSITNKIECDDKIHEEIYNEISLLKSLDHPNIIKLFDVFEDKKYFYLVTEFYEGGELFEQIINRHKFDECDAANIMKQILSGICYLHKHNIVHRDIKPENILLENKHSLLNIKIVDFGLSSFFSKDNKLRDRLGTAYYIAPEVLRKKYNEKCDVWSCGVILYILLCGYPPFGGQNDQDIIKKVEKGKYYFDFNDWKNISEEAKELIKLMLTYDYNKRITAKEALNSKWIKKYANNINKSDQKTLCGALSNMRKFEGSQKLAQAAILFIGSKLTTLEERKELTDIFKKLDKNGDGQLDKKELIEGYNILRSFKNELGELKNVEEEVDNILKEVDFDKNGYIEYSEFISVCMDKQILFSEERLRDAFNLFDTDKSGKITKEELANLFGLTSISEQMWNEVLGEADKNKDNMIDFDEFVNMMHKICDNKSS

[6] = molecular target: Plasmodium falciparum protein kinase 6 (PK6, PF3D7_1337100) (UniProt Q8IDW1); test: PfPK6 kinase inhibitors, biochemical, TCAMS library (AID 1159586); details: recombinant PfPK6, Kinase-Glo ATP depletion luminescence
Sequence of Plasmodium falciparum protein kinase 6 (PK6, PF3D7_1337100) (Q8IDW1 1-305): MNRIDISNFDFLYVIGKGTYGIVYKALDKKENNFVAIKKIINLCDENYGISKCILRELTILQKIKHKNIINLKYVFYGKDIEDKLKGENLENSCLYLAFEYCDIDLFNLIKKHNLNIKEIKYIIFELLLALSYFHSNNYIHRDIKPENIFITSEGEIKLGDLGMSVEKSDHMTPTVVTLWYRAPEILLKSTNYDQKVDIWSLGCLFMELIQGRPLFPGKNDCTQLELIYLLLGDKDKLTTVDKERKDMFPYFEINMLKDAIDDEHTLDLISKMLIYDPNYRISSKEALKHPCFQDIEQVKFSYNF

[7] = molecular target: Protein kinase 7 (PK7), Plasmodium falciparum 3D7 (PF3D7_0213400) (UniProt Q7YTF7); test: inhibition of Plasmodium PK7 catalytic activity – biochemical, TCAMS antimalarial set, Kinase-Glo luminescence (AID 1159587); details: recombinant PfPK7, Kinase-Glo ATP depletion luminescence
Sequence of Protein kinase 7 (PK7), Plasmodium falciparum 3D7 (PF3D7_0213400) (Q7YTF7 1-343): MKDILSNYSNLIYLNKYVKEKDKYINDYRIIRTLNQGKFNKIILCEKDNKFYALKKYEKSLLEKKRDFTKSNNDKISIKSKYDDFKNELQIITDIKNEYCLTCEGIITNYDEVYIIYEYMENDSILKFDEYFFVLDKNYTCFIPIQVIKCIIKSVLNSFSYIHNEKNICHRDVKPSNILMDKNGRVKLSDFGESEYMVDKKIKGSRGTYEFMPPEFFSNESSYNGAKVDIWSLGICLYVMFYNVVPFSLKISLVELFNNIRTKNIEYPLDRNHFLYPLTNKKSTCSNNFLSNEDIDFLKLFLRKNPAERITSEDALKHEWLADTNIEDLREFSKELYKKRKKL

[8] = molecular target: Calcium-dependent protein kinase 4 (Plasmodium falciparum (isolate 3D7)) (UniProt Q8IBS5); test: PfCDPK4 kinase inhibitors, biochemical, TCAMS library (AID 1159588; cut-off not given, nearly all actives have IC50 up to about 0.91 µM); details: recombinant PfCDPK4, Kinase-Glo ATP depletion luminescence
Sequence of Calcium-dependent protein kinase 4 (Plasmodium falciparum (isolate 3D7)) (Q8IBS5 whole entry, looked up): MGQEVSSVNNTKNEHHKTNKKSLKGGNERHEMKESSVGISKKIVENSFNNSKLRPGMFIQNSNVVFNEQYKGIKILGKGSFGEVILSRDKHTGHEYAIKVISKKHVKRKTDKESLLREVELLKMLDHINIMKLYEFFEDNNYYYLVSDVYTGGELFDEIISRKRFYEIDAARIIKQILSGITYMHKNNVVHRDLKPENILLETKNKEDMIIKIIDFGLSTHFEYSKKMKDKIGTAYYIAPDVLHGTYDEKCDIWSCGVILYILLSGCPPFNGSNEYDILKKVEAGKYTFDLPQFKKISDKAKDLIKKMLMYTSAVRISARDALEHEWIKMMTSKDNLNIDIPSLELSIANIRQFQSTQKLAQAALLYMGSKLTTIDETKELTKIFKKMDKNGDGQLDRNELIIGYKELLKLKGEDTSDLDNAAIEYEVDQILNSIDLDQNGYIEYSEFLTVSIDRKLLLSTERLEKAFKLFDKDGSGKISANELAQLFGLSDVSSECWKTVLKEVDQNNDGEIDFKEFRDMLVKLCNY

SMILES | growth inhibition [1] | inhibition [2] | inhibition [3] [%] | growth inhibition [4] | outcome [5] | outcome [6] | outcome [7] | outcome [8]
CCOc1cc(C(=O)Nc2ccc3nc(N4CCN(C)CC4)cc(C)c3c2)cc(OCC)c1OCC | 50% (active) | 14% | -1 | 97% (active) | inactive | inactive | inactive | inactive
CC(=O)c1cccc2cc(C(=O)NC3CCC(CCN4CCc5ccc(C#N)cc5C4)CC3)[nH]c12 (configuration not stated) | 17% | 12% | -4 | 100% (active) | inactive | inactive | inactive | inactive
O=C(NCc1cccc(F)c1)c1ccc(O)c(-c2cc(Cl)cc(Cl)c2)c1 | 99% (active) | 0% | 1 | 99% (active) | inactive | inactive | inactive | inactive
CCCOc1ccc(C=C(CC(=O)O)c2nc3ccccc3s2)cc1OCC | 84% (active) | 7% | -1 | 89% (active) | inactive | inactive | inactive | inactive
CC(C)CN1C(=O)c2ccccc2C(C(=O)Nc2cccc(C#N)c2)C1c1cccs1 (configuration not stated) | 100% (active) | 11% | -4 | 101% (active) | inactive | inactive | inactive | inactive
CC(C)(Oc1c(C2CCN(CCCCNC(=O)c3ccc(-c4ccc(C#N)cc4)cc3)CC2)ccc2c1CCCC2)C(N)=O | 82% (active) | 34% | 6 | 100% (active) | inactive | inactive | inactive | inactive
O=C(Nc1ccc(F)c([N+](=O)[O-])c1)Nc1cc(C(F)(F)F)ccc1Cl | 86% (active) | 5% | 0 | 101% (active) | inactive | inactive | inactive | inactive
CN(C)c1nc2cc(-n3cnc4cc(-c5ccc(Cl)cc5)sc4c3=O)ccc2n1CCCN1CCCC1 | 73% (active) | 99% (active) | 2 | 97% (active) | inactive | inactive | inactive | inactive
Nc1c2nc(-c3c(F)cccc3Cl)[nH]c(=O)c2nc(=O)n1-c1ccccc1 | 0% | 52% (active) | 2 | 95% (active) | inactive | inactive | inactive | inactive
Cc1noc(C)c1-c1ccc2c(Nc3ccccc3C(C)(C)C)c(C(=O)NCc3cccc4ccccc34)cnc2c1 | 64% (active) | 4% | -2 | 96% (active) | inactive | inactive | inactive | inactive
CCC(C)(C)c1ccc(OCCCC(=O)Nc2ccc(Cl)c([N+](=O)[O-])c2)c(C(C)(C)CC)c1 | 88% (active) | -1% | -8 | 92% (active) | inactive | inactive | inactive | inactive
CCOc1cc2c(cc1OCC)C(c1ccc(O)c(Cl)c1)NCC2 (configuration not stated) | 98% (active) | 6% | 4 | 98% (active) | inactive | inactive | inactive | inactive
O=C(N[C@@H](Cc1ccccc1)C(=O)NC1CCCc2ccccc21)c1ccc(O)c(-c2ccc(Cl)c(Cl)c2)c1 (some centres not stated) | 99% (active) | -3% | -8 | 97% (active) | inactive | inactive | inactive | inactive
Oc1ccc(CN2CCC(NCc3cccc4ccccc34)CC2)cc1 | 8% | 8% | -3 | 97% (active) | inactive | inactive | inactive | inactive
CCN(CC)CCNc1ccnc2[nH]c3ccc(C)cc3c12 | 81% (active) | 9% | -3 | 102% (active) | inactive | inactive | inactive | inactive
CCc1cn2c3c(cc(C(=O)N[C@@H](Cc4cccc(Cl)c4)[C@H](O)CNC4CC4)cc13)N(C)S(=O)(=O)CC2 | 98% (active) | 10% | -1 | 98% (active) | inactive | inactive | inactive | inactive
COc1ccc2nc(C)cc(Nc3ccc(Oc4ccc(Cl)c5ccccc45)c(Cl)c3)c2c1 | 100% (active) | 83% (active) | -2 | 100% (active) | inactive | inactive | inactive | inactive
c1cc(CNCCN2CCNCC2)cc(-c2ccc(-c3nc4ccccc4[nH]3)cc2)c1 | 11% | 3% | -3 | 98% (active) | inactive | inactive | inactive | inactive
NC(=O)Nc1ccc2cn[nH]c2c1 | -2% | 4% | -3 | 97% (active) | inactive | inactive | inactive | inactive
Cn1nc(-c2cccc(CNC3CCc4ccccc43)c2)c2cnc(NCCCN3CCCC3)nc21 (configuration not stated) | 15% | 29% | -2 | 99% (active) | inactive | inactive | inactive | inactive

SMILES | growth inhibition [1] | inhibition [2] | inhibition [3] [%] | growth inhibition [4] | outcome [5] | outcome [6] | outcome [7] | outcome [8]
O=C(/C=C/c1ccc(Cl)c(Cl)c1)NCCCCCN1CCCN(C(=O)Nc2ccc(Cl)c(Cl)c2)CC1 | 2% | 55% (active) | 2 | 100% (active) | inactive | inactive | inactive | inactive
Cc1ccccc1-c1nc2c(CN3CCC(O)(c4ccccc4)CC3)c(O)ccc2[nH]1 | 61% (active) | 27% | 4 | 92% (active) | inactive | inactive | inactive | inactive
O=C(Nc1cccc(C(F)(F)F)c1)c1cccc(S(=O)(=O)NCC2CCN(CC3CCCCC3)CC2)c1 | 5% | 27% | 0 | 97% (active) | inactive | inactive | inactive | inactive
COc1ccc(-c2nnc(Sc3ccc(C#N)c([N+](=O)[O-])c3)n2CC(C)C)cc1 | 78% (active) | 3% | 4 | 97% (active) | inactive | inactive | inactive | inactive
N#Cc1cnc2cc(-c3cnc(CNCCN4CCOCC4)s3)ccc2c1Nc1ccc(Oc2ccccc2)cc1 | 83% (active) | 30% | 2 | 97% (active) | inactive | inactive | inactive | inactive
Cc1nc(-c2ccc(-c3ccc(C(=O)Nc4ccc(-n5ccnc5)c(N5CCN(C)CC5)c4)cc3)c(C)c2)no1 | 100% (active) | 34% | 2 | 100% (active) | inactive | inactive | inactive | inactive
CN1CCN(CCCSc2ccc3c(c2)ncn3-c2cc(OCc3ccccc3C(F)(F)F)c(C(N)=O)s2)CC1 | 86% (active) | 28% | 8 | 101% (active) | inactive | inactive | inactive | inactive
Cc1cccc(Nc2nccc(NCC(O)c3cccc(C(F)(F)F)c3)n2)c1 (configuration not stated) | 94% (active) | 25% | -2 | 100% (active) | inactive | inactive | inactive | inactive
COc1ccc(NC(=O)Nc2ccc(-c3ccncc3)c(Cl)c2)cc1N1CCN(C)CC1 | 62% (active) | 19% | 3 | 98% (active) | inactive | inactive | inactive | inactive
CN(C)CC(=O)N(Cc1ccc(Cl)c(Cl)c1)Cc1csc(-c2ccc(CNCc3ccccc3)cc2)n1 | 32% | 30% | 4 | 96% (active) | inactive | inactive | inactive | inactive
O=C(Nc1cccc(-c2ccc(-c3nc4ccc(F)cc4[nH]3)s2)c1)c1cccnc1 | 72% (active) | 46% | -5 | 100% (active) | inactive | inactive | inactive | inactive
COc1ccc(Nc2nccc(-c3c(-c4cccc(NC(=O)c5c(F)cccc5F)c4)nn4ccccc34)n2)cc1Cl | 71% (active) | 61% (active) | -1 | 95% (active) | inactive | inactive | inactive | inactive
CCOc1c(OC)ccc2c1CCN(CCN1CCC(CNC(=O)c3ccc(-c4ccc(C(F)(F)F)cc4)cc3)CC1)C2 | 21% | 54% (active) | 2 | 102% (active) | inactive | inactive | inactive | inactive
Cc1ccc2nc(C)cc(NN=Cc3ccc([N+](=O)[O-])cc3)c2c1 | 15% | 10% | 3 | 102% (active) | inactive | inactive | inactive | inactive
Nc1c(Cl)cc(C(O)CNCCCCCCOCCC=C2CCOCC2)cc1Cl (configuration not stated) | 9% | 7% | 0 | 100% (active) | inactive | inactive | inactive | inactive
Cc1ccccc1C(=O)NC(NC(=S)Nc1ccc([N+](=O)[O-])cc1)C(Cl)(Cl)Cl (configuration not stated) | 39% | -7% | 0 | 101% (active) | inactive | inactive | inactive | inactive
O=C(NCc1cccc(F)c1)Nc1cccc(-c2ccc(-c3nc4ccc(C(F)(F)F)cc4[nH]3)cc2)c1 | 20% | 50% (active) | -4 | 98% (active) | inactive | inactive | inactive | inactive
Cc1cccc2[nH]c(-c3ccc(-c4cccc(NC(=O)CCc5cnc[nH]5)c4)s3)nc12 | 70% (active) | 2% | -4 | 94% (active) | inactive | inactive | inactive | inactive
CN1CCC(N(Cc2ccc(-c3cnc(NCc4ccccc4)nc3)cc2)S(=O)(=O)c2ccccc2)CC1 | 10% | 48% | 1 | 102% (active) | inactive | inactive | inactive | inactive
